Activity calls are given as the source filed them. Unless noted, how the calls were made is not given here.
Key:
[1] = test system: Wnt5a (protein binding on small-molecule microarray); test: small molecules binding Wnt5a protein – biophysical, small-molecule microarray, 635/667 nm fluorescence, primary screen (AID 1142); details: 635 nm fluorescence, higher = more signal;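 further: fluorescence read at 667 nm with signal to noise per printed feature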
[2] = ATP-based viability of Huh7 replicon cells – cell-based, CellTiter-Glo luminescence, basal, 48 h, cytotoxicity control for HCV replication inhibitor project, primary screen (AID 1143); details: higher = more signal, called active from +8 up or from −8 down;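 further: Huh7 hepatoma cells carrying a hepatitis C replication reporter with no stimulus; test concentration not given here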
[3] = Pseudomonas biofilm growth suppression – PAO1 strain, BacTiter-Glo luminescence, LB-PBS, primary screen (AID 1144); details: P. aeruginosa PAO1 biofilm, 12 h, higher = more signal
[4] = basal CRE-LacZ reporter activity in PC12 – cell-based, unstimulated, primary screen (AID 1145); details: no forskolin, luminescence, 4.5 h, higher = more signal, called active from +8 up or from −8 down
[5] = forskolin-driven CRE-LacZ activity in PC12 – cell-based, CRE-LacZ reporter, forskolin-stimulated, primary screen (AID 1146); details: luminescence, 4.5 h, higher = more signal, called active from +8 up or from −8 down;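 further: PC12 cells with 6xCRE LacZ reporter stimulated by forskolin 10 µM; beta-galactosidase reporter signal reflecting CREB driven transcription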
[6] = target: Streptavidin (Streptomyces avidinii) (UniProt P22629); test: compounds binding control protein streptavidin – biophysical, small-molecule microarray, 635/667 nm fluorescence, artefact control for SMM compound annotation, primary screen (AID 1147); details: higher = more signal;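 further: signal reflects streptavidin binding to arrayed compounds as a control protein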
[7] = probe aInhba binding on compound microarray – biochemical, small-molecule microarray, 635/667 nm fluorescence, primary screen (AID 1148); details: higher = more signal;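 further: score merges 667nm spot fluorescence with signal-to-noise for antibody binding to printed compounds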
Torsin-1A (Homo sapiens) [8] = target: Torsin-1A (Homo sapiens) (UniProt O14656); test: TOR1A wild-type binding on microarray – cell lysate, small-molecule microarray, lysate, 635/667 nm, primary screen (AID 1149); details: COS7 hTOR1A-WT lysate, 635 nm fluorescence, higher = more signal
Torsin-1A (Homo sapiens) [9] = target: Torsin-1A (Homo sapiens) (UniProt O14656); test: torsin A mutant lysate binding on microarrays – cell lysate, small-molecule microarray, COS7 lysate, 635/667 nm fluorescence, primary screen (AID 1150); details: COS7 hTOR1A mutant lysate, 635 nm fluorescence, higher = more signal;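 further: score pools 667 nm emission and signal to noise measuring lysate protein binding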
[10] = test system: Sonic hedgehog protein (Shh); test: Sonic hedgehog microarray binding compounds – biochemical, small-molecule microarray, 635/667 nm fluorescence, primary screen (AID 1151); details: 635 nm fluorescence, higher = more signal;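 further: Shh protein binding to compounds spotted on small-molecule microarray slides; score combines spot fluorescence intensity with signal-to-noise across triplicate slides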
[11] = optical density shifts of acrAB sulA E. coli – strain DRC41, OD650, 48 h, E. coli filamentation inducer project, primary screen (AID 1152); details: higher = more signal, called active from +8 up or from −8 down;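 further: E. coli MC1000 strain DRC41 lacking acrAB efflux pump and sulA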
[12] = probe aLefty1 binding on compound microarray – biochemical, small-molecule microarray, 635/667 nm fluorescence, primary screen (AID 1153); details: higher = more signal;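 further: score merges spot fluorescence with signal-to-noise ratio from the scanned slide images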
[13] = plasmodial surface anion channel blockers, osmotic lysis – cell-based, P. falciparum Indochina, OD700, 1 h, primary screen (AID 1154); details: P. falciparum Indochina infected RBC osmotic lysis, higher = more signal, called active from +8 up or from −8 down
[14] = plasmodial surface anion channel blockers, osmotic lysis – cell-based, P. falciparum Indochina, OD700, 2 h, primary screen (AID 1155);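 further: lysis reports solute entry through the parasite surface anion channel PSAC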; details: P. falciparum Indochina infected erythrocytes, higher = more signal, called active from +8 up or from −8 down
[15] = changes in parasitized red cell lysis, either direction – P. falciparum Indochina, OD700, 3 h, PSAC antagonist project, primary screen (AID 1156); details: P. falciparum-infected erythrocytes, osmotic lysis, higher = more signal, called active from +8 up or from −8 down
[16] = plasmodial surface anion channel blockers, osmotic lysis – cell-based, P. falciparum Indochina, OD700, 18 h, primary screen (AID 1157); details: P. falciparum Indochina infected erythrocytes, osmotic lysis OD700, 18 h; higher = more signal, called active from +8 up or from −8 down
[17] = S6 kinase pathway phospho-S6 level changes – cell-based, A549, cytoblot, luminescence, serum-stimulated, primary screen (AID 1158); details: 5 h, higher = more signal;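 further: serum-stimulated A549 lung adenocarcinoma cells; signal is phosphorylated S6 detected by cytoblot immunostaining with HRP secondary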
[18] = target: NADPH oxidase 2 (Homo sapiens) (UniProt P04839); test: compounds shifting NOX2 Amplex Red fluorescence – cell-based, HEK293-NOX2, PMA-stimulated, NOX inhibitor project, primary screen (AID 1159); details: 45 min, higher = more signal, called active from +8 up or from −8 down; further: test concentration not given here
[19] = target: NADPH oxidase 4 (Homo sapiens) (UniProt Q9NPH5); test: compounds shifting NOX4 Amplex Red fluorescence – cell-based, HEK293-NOX4, tetracycline-induced, NOX inhibitor project, primary screen (AID 1160); details: HEK293-NOX4, Amplex Red H2O2 fluorescence, 45 min; higher = more signal, called active from +8 up or from −8 down
[20] = target: NADPH oxidase 5 (Homo sapiens) (UniProt Q96PH1); test: compounds shifting NOX5 Amplex Red fluorescence – cell-based, HEK293-NOX5, NOX inhibitor project, primary screen (AID 1161); details: HEK293-NOX5, ionomycin, 45 min, higher = more signal
Sequence of NADPH oxidase 5 (Homo sapiens) (Q96PH1 whole entry, looked up): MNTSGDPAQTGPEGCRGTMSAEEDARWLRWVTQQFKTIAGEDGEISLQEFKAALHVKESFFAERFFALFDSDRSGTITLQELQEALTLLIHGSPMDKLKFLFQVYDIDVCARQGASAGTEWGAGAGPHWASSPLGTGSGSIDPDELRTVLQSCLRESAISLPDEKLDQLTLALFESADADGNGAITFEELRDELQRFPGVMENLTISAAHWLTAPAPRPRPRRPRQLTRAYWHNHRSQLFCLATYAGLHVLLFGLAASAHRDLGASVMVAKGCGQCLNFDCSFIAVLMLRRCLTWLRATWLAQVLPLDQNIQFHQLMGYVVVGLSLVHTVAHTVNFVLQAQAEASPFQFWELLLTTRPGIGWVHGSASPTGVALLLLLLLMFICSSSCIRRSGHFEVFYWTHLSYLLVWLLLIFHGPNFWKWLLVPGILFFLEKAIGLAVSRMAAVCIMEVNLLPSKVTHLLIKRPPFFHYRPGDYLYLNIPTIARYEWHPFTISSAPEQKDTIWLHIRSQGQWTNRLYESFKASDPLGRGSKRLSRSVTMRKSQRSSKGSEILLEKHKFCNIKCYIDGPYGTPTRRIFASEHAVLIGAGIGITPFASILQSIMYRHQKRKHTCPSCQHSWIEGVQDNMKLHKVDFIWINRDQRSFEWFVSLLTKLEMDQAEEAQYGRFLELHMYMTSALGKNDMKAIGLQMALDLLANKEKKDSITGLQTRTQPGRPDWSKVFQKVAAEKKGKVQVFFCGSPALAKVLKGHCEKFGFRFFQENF

Sequence of NADPH oxidase 2 (Homo sapiens) (P04839 whole entry, looked up): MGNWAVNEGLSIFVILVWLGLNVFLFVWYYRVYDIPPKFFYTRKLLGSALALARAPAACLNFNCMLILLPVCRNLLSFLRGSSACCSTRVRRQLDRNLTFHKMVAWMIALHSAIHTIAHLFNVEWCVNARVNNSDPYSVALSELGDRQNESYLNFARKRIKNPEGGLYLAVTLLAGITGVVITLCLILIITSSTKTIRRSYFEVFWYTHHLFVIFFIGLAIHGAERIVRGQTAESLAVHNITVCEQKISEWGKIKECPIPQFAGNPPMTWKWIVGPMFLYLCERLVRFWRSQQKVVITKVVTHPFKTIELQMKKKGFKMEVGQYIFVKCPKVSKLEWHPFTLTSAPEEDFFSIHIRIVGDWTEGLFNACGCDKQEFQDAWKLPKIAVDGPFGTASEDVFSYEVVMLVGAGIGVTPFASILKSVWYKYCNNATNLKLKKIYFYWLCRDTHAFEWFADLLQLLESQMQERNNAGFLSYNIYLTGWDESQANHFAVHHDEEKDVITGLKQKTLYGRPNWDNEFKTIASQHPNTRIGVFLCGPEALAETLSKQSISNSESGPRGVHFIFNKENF
Sequence of Torsin-1A (Homo sapiens) (O14656 whole entry, looked up): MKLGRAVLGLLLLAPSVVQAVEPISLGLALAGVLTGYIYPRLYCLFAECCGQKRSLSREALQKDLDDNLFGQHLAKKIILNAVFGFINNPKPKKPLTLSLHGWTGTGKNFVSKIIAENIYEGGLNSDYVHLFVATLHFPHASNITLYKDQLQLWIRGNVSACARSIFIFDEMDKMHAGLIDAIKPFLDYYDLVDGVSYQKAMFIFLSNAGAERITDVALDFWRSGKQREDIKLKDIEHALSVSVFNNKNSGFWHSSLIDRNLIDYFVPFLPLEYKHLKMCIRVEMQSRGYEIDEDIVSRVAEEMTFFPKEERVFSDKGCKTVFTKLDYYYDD
Sequence of NADPH oxidase 4 (Homo sapiens) (Q9NPH5 whole entry, looked up): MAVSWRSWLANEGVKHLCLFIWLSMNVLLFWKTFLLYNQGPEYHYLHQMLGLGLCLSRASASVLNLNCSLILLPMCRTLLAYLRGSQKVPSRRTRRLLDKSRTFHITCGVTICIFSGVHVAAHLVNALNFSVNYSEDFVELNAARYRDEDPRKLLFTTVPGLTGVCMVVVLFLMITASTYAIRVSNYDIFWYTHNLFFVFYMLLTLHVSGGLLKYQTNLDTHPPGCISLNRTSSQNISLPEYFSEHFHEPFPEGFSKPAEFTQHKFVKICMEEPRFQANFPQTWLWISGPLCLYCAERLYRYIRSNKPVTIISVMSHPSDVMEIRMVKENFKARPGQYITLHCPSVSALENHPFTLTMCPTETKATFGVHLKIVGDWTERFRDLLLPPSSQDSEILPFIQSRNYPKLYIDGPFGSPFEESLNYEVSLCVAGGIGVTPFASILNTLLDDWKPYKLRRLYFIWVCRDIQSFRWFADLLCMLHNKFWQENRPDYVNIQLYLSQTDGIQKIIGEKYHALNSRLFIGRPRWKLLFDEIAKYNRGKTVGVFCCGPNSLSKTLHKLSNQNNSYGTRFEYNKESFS
Sequence of Streptavidin (Streptomyces avidinii) (P22629 whole entry, looked up): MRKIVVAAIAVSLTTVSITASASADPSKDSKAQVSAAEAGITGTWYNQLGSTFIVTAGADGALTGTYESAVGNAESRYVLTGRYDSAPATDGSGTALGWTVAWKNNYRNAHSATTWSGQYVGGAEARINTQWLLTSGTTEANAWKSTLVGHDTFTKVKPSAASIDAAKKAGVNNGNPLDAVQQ

SMILES	composite z-score [1]	z-score [2]	z-score [3]	z-score [4]	z-score [5]	composite z-score [6]	composite z-score [7]	composite z-score (Torsin-1A (Homo sapiens) [8])	composite z-score (Torsin-1A (Homo sapiens) [9])	composite z-score [10]	z-score [11]	composite z-score [12]	z-score [13]	z-score [14]	z-score [15]	z-score [16]	z-score [17]	z-score [18]	z-score [19]	z-score [20]
CCCCCCc1nc(-c2ccc(-c3ccc(Cl)c(Cl)c3)o2)c(C)c2c1[Si](C(C)C)(C(C)C)OC2	-0.412	-5.66 (inactive)	-1.17 (inactive)	0.236 (inactive)	0.246 (inactive)	0.0199	-0.0933	-0.782	0.0515	0.14	-0.369 (inactive)	-0.198	1.88 (inactive)	-0.712 (inactive)	0.627 (inactive)	-1.57 (inactive)	1.7	-4.51 (inactive)	-2.74 (inactive)	-4.66
COCCOC(=O)N1C(=O)[C@@]2(c3ccccc31)[C@H](c1ccc(OCCO)cc1)N1[C@H](c3ccccc3)[C@H](c3ccccc3)OC(=O)[C@H]1[C@@H]2C(=O)N1CCc2cc(OC)c(OC)cc2C1	0.349	-2.12 (inactive)	-1.28 (inactive)	0.623 (inactive)	2.12 (inactive)	0.743	0.505	0.518	0.153	1.84	0.341 (inactive)	0.358	12.7 (active)	3.86 (inactive)	1.99 (inactive)	2.18 (inactive)	0.828	1.16 (inactive)	1.52 (inactive)	-0.259
COc1ccc([C@H]2C[C@H]3C(Br)=C[C@@]2(CO)C(=O)[C@]32CO2)cc1	0.0718	0.187 (inactive)	-0.23 (inactive)	0.309 (inactive)	1.6 (inactive)	-0.264	-0.0245	-0.361	-0.83	-0.134	-0.532 (inactive)	-0.144	-0.0473 (inactive)	0.316 (inactive)	-0.231 (inactive)	-0.039 (inactive)	-0.578	0.24 (inactive)	0.624 (inactive)	-0.268
[N-]=[N+]=Nc1ccccc1C[C@]1(C(=O)NCC(O)CO)N=C(c2ccc(OCCCO)cc2)O[C@H]1c1ccccc1 (stereo not given in full)	-0.541	-3.23 (inactive)	0.382 (inactive)	1.19 (inactive)	-1.55 (inactive)	0.204	0.0134	-0.268	0.089	-1.61	-0.2 (inactive)	0.027	19.9 (active)	3.78 (inactive)	1.64 (inactive)	1.18 (inactive)	-0.132	1.34 (inactive)	0.567 (inactive)	-1.25
O=C1C2C=CC(C(O)c3ccc(F)cc3)N(Nc3ccc([N+](=O)[O-])cc3)C2C(=O)N1c1ccccc1 (stereo not given)	0.241	-0.0129 (inactive)	-0.615 (inactive)	-0.415 (inactive)	0.15 (inactive)	1.39	0.0487	-0.232	0.187	-0.241	-1.01 (inactive)	0.129	19.7 (active)	3.8 (inactive)	0.721 (inactive)	1.22 (inactive)	-0.454	-0.95 (inactive)	-2.96 (inactive)	-1.91
C=CCOC(=O)[C@H]1[C@@H]2C(=O)O[C@@H](c3ccccc3)[C@@H](c3ccccc3)N2[C@@H](c2ccc(OCCOC(=O)[C@H]3C[C@H]4C(=O)N[C@@H](CCCCN(C)C)C(=O)N4[C@H]3c3cccc(OCCO)c3)cc2)[C@]12C(=O)Nc1ccc(I)cc12	0.559	-0.366 (inactive)	0.772 (inactive)	-0.671 (inactive)	0.892 (inactive)	0.457	0.12	0.166	0.629	2.27	-1.61 (inactive)	-0.156	-1.87 (inactive)	0.381 (inactive)	-0.0437 (inactive)	0.375 (inactive)	-0.529	2.18 (inactive)	1.01 (inactive)	1.06
COC(=O)[C@]1(Cc2ccccc2)N=C(c2ccc(OCCCO)cc2)O[C@@H]1c1ccccc1N=[N+]=[N-]	0.501	-5.26 (inactive)	-0.441 (inactive)	1.34 (inactive)	-1.47 (inactive)	0.291	-0.0221	-0.0019	0.0366	0.354	-1.19 (inactive)	-0.324	28 (active)	24.7 (active)	0.883 (inactive)	4.33 (inactive)	0.483	-0.936 (inactive)	1.14 (inactive)	0.0948
COCCCNC(=O)[C@@]1(CCS(=O)(=O)c2ccccc2)N=C(c2ccc(OCCCO)cc2)O[C@H]1c1ccccc1N=[N+]=[N-]	1.04	-5.54 (inactive)	-0.372 (inactive)	0.0451 (inactive)	-1.15 (inactive)	0.985	0.467	0.765	1.49	1.72	1.12 (inactive)	0.517	29.4 (active)	21 (active)	1.28 (inactive)	0.425 (inactive)	1.62	-5.07 (inactive)	-2.78 (inactive)	-2.11
COC(=O)c1c(CC[C@@H](CO)NC(=O)NCCc2c[nH]c3ccccc23)oc(C(=O)Cc2ccccc2)c1C(=O)OC	-0.229	-0.195 (inactive)	0.604 (inactive)	1.37 (inactive)	-0.713 (inactive)	-0.322	-0.188	0.207	0.0487	0.0213	0.659 (inactive)	-0.423	7.43 (inactive)	-0.0918 (inactive)	-0.366 (inactive)	-1.01 (inactive)	0.814	-2.09 (inactive)	-1.16 (inactive)	-0.595
